Source: PubChem
The list is not random: actives were taken first. Their share in the collection is about 5.8%.
uPA surface inh: qHTS for Inhibitors of Cell Surface uPA Generation; cell surface uPA generation assay, qHTS; Potency, µM (highest dose often 38.3 µM), without a hit: top-dose activity change, negative = inhibition, usual class: inhibitors; 330,000 tested, 0.31% active; AID 540303, 2011; active means well fitted inhibition curve with a large enough effect; inconclusive means small, poorly fitted or top-dose-only effect; inactive means no such curve, though single readings can be large or run the other way; tested in mouse RAW 264.7 cells; further: potency means the concentration at half of the fitted maximal effect; on the % scale 0 is the no-effect control and ±100 the full control effect; nearly all actives have a fitted effect of over 55% in size
TRPV1 PAM: HTS Assay for Compounds that Act as Potentiators of the Vanilloid Receptor 1. Transient receptor potential cation channel subfamily V member 1 (Homo sapiens), Q8NER1. TRPV1-expressing cells, Fluo-8 calcium influx, capsaicin EC20 potentiation. potentiation, % at 8.33 µM. 320,000 tested, 0.02% active. AID 540277, 2011; in the data active means potentiation above about 80%; inconclusive means between about 30% and that limit; further: 0% is about no effect
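TRPV1-expressing cells were cultured overnight at 35.5C and loaded with Fluo-8 calcium dye for 40 to 90 min at room temperature. After a 10 s baseline, compound was added and calcium influx was read kinetically for 3 min (ex 480/em 520 nm).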
RORgamma inh: qHTS for inhibitors of ROR gamma transcriptional activity. Nuclear receptor ROR-gamma (Mus musculus), P51450. Drosophila S2 Gal4-RORgamma UAS-luciferase reporter, 20 h. Potency, µM (highest dose often 53.6 µM), inactives show top-dose activity change, negative = inhibition, hits mostly inhibitors. 310,000 tested, 5.4% active. AID 2551, 2010; further: potency means the concentration at half of the fitted maximal effect; on the % scale 0 is the no-effect control and ±100 the full control effect; nearly all actives have a fitted effect of over 60% in size
Target sequence (P51450 whole entry, looked up, the tested form may be a part): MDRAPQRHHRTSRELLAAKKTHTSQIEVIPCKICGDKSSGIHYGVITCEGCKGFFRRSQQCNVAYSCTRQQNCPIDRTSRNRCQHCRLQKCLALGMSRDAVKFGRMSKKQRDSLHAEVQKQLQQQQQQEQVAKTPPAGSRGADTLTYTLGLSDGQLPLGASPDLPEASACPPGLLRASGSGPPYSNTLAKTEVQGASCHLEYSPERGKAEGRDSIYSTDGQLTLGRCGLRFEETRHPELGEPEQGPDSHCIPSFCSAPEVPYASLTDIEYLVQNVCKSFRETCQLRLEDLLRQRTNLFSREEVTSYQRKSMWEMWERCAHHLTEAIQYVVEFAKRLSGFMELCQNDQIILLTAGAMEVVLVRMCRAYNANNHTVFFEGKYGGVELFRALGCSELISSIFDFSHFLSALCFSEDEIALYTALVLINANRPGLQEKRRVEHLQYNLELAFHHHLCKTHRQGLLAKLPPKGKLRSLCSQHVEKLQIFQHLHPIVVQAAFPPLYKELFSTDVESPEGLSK
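ROR gamma transcriptional activity was tracked as Gal4-UAS luciferase output in stably transfected Drosophila Schneider cells, with compound added 1 hr before 700 uM copper sulfate induction and a 20 hr ambient-temperature incubation.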
TRPV1 ag: HTS Assay for Compounds that Act as Agonists of the Vanilloid Receptor 1 | Transient receptor potential cation channel subfamily V member 1 (Homo sapiens), Q8NER1 | TRPV1-expressing cells, Fluo-8 calcium influx, agonist mode | activation, % at 8.33 µM | 320,000 tested, 0.19% active | AID 540275, 2011; in the data active means activation above about 80%; inconclusive means between about 30% and that limit; further: 0% is about no effect
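Cells expressing TRPV1 were dye-loaded with Fluo-8 and read kinetically: 10 s baseline, 3 min after compound (agonist portion), then 2 min after EC20 capsaicin (allosteric enhancer portion). Calcium-bound dye fluorescence at 480/520 nm.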
Gal4-VP16 FLuc: VP16 counterscreen qHTS for inhibitors of ROR gamma transcriptional activity; AID 2546, 2010; Potency, µM (series often up to 53.6 µM), without a hit: at the highest dose activity, negative = inhibition, usual class: inhibitors; 310,000 tested, 3.5% active; Drosophila S2 Gal4-VP16 UAS-luciferase, luminescence, 20 h;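 further: Gal4-VP16 expression switched on by copper sulfate through the metallothionein promoter; potency means the concentration at half of the fitted maximal effect; on the % scale 0 is the no-effect control and ±100 the full control effect; nearly all actives have a fitted effect of over 50% in size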
Numbers without * were called inactive; ? = inconclusive; / = not tested or not shown; [ ] = dose if it differs, or a comment. Unless noted, the call rests on the fitted dose curve; in most records, active means well fitted curve in the direction sought with a large enough effect; inconclusive means small, poorly fitted or top-dose-only effect, or another doubt; inactive means no such curve, though single readings can be large; an effect the other way counts as inactive or inconclusive.

SMILES | uPA surface inh | TRPV1 PAM | RORgamma inh | TRPV1 ag | Gal4-VP16 FLuc
CCOc1ccc(C2=C(C(C)=O)Sc3nnc(C)n3N2C(C)=O)cc1 | / | 7 | / | -4 | /
Cc1[nH]n(-c2ccccc2)c(=O)c1/C=N/NC(=O)c1ccccc1F | ? | ? | 0.5µM* | 24 | 1µM*
Cc1ccc(S(=O)(=O)NNC(=S)Nc2ccc(Cl)cc2)cc1 | -2% | 5 | -29% | -2 | -6%
COc1ccc(OCC(=O)Nc2nc3ccccc3[nH]2)cc1 | -8% | ? | 0.79µM* | 0 | 7%
O=C(CCNc1ccc(Cc2ccncc2)cc1)c1ccc([N+](=O)[O-])cc1 | -7% | -3 | -2% | -3 | -19%[10 µM]
COc1ccc(CNC(=S)NCc2ccc(Cl)cc2)cc1OC | -8% | 5 | ? | 97* | 22µM*
O=C(Nc1nc(-c2ccc(F)c(F)c2)cs1)c1ccc(OCC2CCCO2)cc1 (stereo unspecified) | 5% | ? | -18% | -6 | -5%
COC(=O)c1ccc(C(NC(=O)OCc2ccccc2)/C(C)=C/[C@@H](C)C(=O)NCc2cc(F)cc(F)c2)cc1 (stereo partly specified) | / | / | 36% | / | -5%
c1ccc(C2Nc3ccccc3-c3nc4ccccc4n32)cc1 (stereo unspecified) | -2% | -17 | 0% | 4 | 10%
COC(=O)C1Cc2ccccc2CN1C(=O)CCl (stereo unspecified) | -6% | 16 | -31% | 0 | -24%
Cc1ccc(NC(=S)NCc2ccc(F)cc2)cc1 | 2% | / | / | / | /
CCOc1ccc(NC(=S)NC(=O)c2c(Cl)cnn2CC)c([N+](=O)[O-])c1 | 4% | 12 | 7.9µM* | 6 | ?
Cc1cccc(NC(=O)c2cc(C)nc3ccccc23)c1 | -4% | -9 | 4% | 14 | 4%
COc1cccc2c1C(=O)c1c(O)c3c(c(O)c1C2=O)C[C@@](O)(C(=O)CO)C[C@@H]3OC1CC(N)C(O)C(C)O1 (stereo partly specified) | -12% | / | -40%[10 µM] | / | 10µM*
Cc1ccccc1NC(=S)N(Cc1cccs1)C1CCCC1 | 3% | 1 | ? | 8 | ?
Cc1ccc(-c2nn(CCC(=O)NN3CCOCC3)c(=O)c3ccccc23)cc1 | -1% | 8 | -10% | -4 | 10%
Cn1ccnc1SCc1cn2cc(Br)ccc2n1 | -7% | 3 | 11µM* | -4 | 10µM*
COC(=O)c1c(NC(=O)CSc2nc3nc(C)cc(C)n3n2)sc(C)c1C | 3% | 6 | 12% | -2 | -13%
CC(C)C(=O)Nc1ncc(Cc2ccccc2Cl)s1 | 4% | -14 | ? | ? | 5%
Cc1cccc(/C=N/n2c(-c3ccccn3)n[nH]c2=S)c1 | / | -5 | ? | 1 | 18µM*
O=C(CCN1C(=O)/C(=C/c2cccs2)SC1=S)NC1=NCCS1 | 3% | ? | 16µM* | -5 | ?
CCCCOc1ccc(C(=O)Nc2ccc(OCC(=O)N3CCOCC3)cc2)cc1 | 7.1µM* | 2 | -34% | 2 | ?
COCC(=O)N1CCC2(CCCN(Cc3nccs3)C2)CC1 | / | / | -7% | / | 7%
CCN1C(C)=C(C(=O)OC)C(c2ccccc2)N2C(=O)[C@@]3(C(=O)OC)O[C@@]12C1C(=O)N(C)C(=O)C13 (stereo partly specified) | / | / | -6%[10 µM] | / | -4%[10 µM]
CC(=O)N(C1CC(C)C(C#N)(C#N)C1(C#N)C#N)N(C)C (stereo unspecified) | -21% | -1 | 7.9µM* | 5 | -4%[10 µM]
SMILES | uPA surface inh | TRPV1 PAM | RORgamma inh | TRPV1 ag | Gal4-VP16 FLuc
COc1cccc(NC(=S)N/N=C2\CC3CCC2(C)C3(C)C)c1 (stereo unspecified) | 0% | 22 | 0.56µM* | 3 | 5µM*
CCN(CC)CCOc1ccc(-c2nc3cc(Cl)ccc3s2)cc1 | / | / | 7% | / | 0%
O=[N+]([O-])c1ccc2[nH]c(O)c(N=NC(=S)Nc3cccnc3)c2c1 | -4% | -1 | 0% | -2 | -1%
O=[N+]([O-])c1ccc(O)c(/C=N/NC2=NS(=O)(=O)c3ccccc32)c1 | 4% | -7 | 1.3µM* | 2 | 1.3µM*
CCN(CC)CCCNc1nc2cc(OC)c(OC)cc2c2nc(-c3cccnc3)nn12 | 1% | -6 | -35% | 0 | ?
C[C@]12CCC(=O)C=C1[C@@H]1C[C@H]1[C@H]1[C@@H]3[C@@H]4C[C@H]4[C@@]4(CCC(=O)O4)[C@@]3(C)CC[C@@H]12 | / | / | 8%[10 µM] | / | -8%
CC(=O)Nc1ccc(Nc2cc(C)nc3c(-c4ccc(Cl)cc4)c(C)nn23)cc1 | -3% | 2 | 11µM* | -1 | 7.1µM*
CCc1ccccc1NC(=O)COC(=O)c1cccs1 | -1% | ? | 7% | -1 | -3%
O=C(NC(=S)N1CCCC(O)C1)c1ccco1 (stereo unspecified) | 6% | / | / | / | /
O=C(N/N=C\C=C\c1ccco1)c1cc(-c2ccc3ccccc3c2)n[nH]1 | -16% | 9 | 2.2µM* | -4 | 1µM*
CCOC(=O)c1c(NC(=S)Nc2cccnc2)sc(C)c1C | / | -8 | 13µM* | 8 | ?
Cc1cc(C(=O)COC(=O)c2ccccc2Br)c(C)n1CC1CCCO1 (stereo unspecified) | -14% | 15 | 14µM* | 17 | 8.9µM*
O=C(NCCN1CCOCC1)c1cc(Cl)ccc1Cl | -9% | -3 | 4% | 0 | 1%
CC1(C)Oc2ccc(/C=C/C(=O)N3CCOCC3)c(O)c2C(N2CCOCC2)C1O (stereo unspecified) | / | 1 | 17% | 3 | 6%
Cc1nnn(-c2nonc2N)c1C(=O)N/N=C/c1ccccc1O | -6% | 7 | 1.3µM* | 7 | 2.8µM*
CCCOc1ccc(-c2nc(=S)[nH][nH]2)cc1 | / | ? | 0% | -12 | -26%
O=C(NNc1nc2c(F)cccc2s1)C1=COCCO1 | -2% | 4 | 11µM* | 2 | -28%
COc1cc(/C=N\NC(C)=O)ccc1OC/C=C/c1ccccc1 | 5% | 8 | ? | 1 | 0.45µM*
OCc1nc2ccccc2n1CCc1ccccc1 | -17% | -5 | / | 11 | /
Cc1ccc(S(=O)(=O)N2CCN(C(=S)NCC3CCCO3)CC2)cc1 (stereo unspecified) | 3% | ? | / | 3 | /
COc1cc(/C=N/NC(=S)NC(C)C)ccc1OCC(=O)Nc1c(C)cc(C)cc1C | 0% | 1 | 0.71µM* | -3 | 0.5µM*
O=C(Nc1ccc2c(c1)OCO2)c1c[nH]c(=O)n(-c2ccc(F)cc2)c1=O | -2% | -3 | 36% | -1 | -11%
COc1ccccc1/C=C/C=N/n1c(-c2ccccn2)n[nH]c1=S | -13% | -4 | ? | 2 | 2%
CC1CCCC(NC(=O)NC(=O)CCl)C1C (stereo unspecified) | ? | 4 | 3.2µM* | 3 | 5µM*
